# Measured values as given in PubChem BioAssay AID2283145 (EPA ToxCast).
# Records with an inconclusive call do not appear. The source made the active and inactive calls. The calls were made as follows: active = hit-call score of the fitted dose curve at least 0.9, where 1 is the maximum; inconclusive = response in the unintended direction; inactive = score below 0.9.
# Molecular target: human Cyclin-Dependent Kinase 6 (CDK6), CDK6 (gene 1021) (UniProt Q00534)
# Assay: NVS_ENZ_hCDK6: NovaScreen (NVS) Enzymatic Assay for human Cyclin-Dependent Kinase 6 (CDK6)
# Procedure: NVS_ENZ_hCDK6 is a biochemical, single-readout assay that uses extracted gene-proteins in a cell-free assay. Measurements were taken 1 hour after chemical dosing in a 384-well plate.NVS_ENZ_hCDK6 is one of one assay component(s) measured or calculated from the NVS_ENZ_hCDK6 assay. It is designed to make measurements of enzyme activity, a form of enzyme reporter, as detected with fluorescence intensity signals by Fluorescence and electrophoretic mobility shift technology.Data from the assay component NVS_ENZ_hCDK6 was analyzed into 1 assay endpoint. This assay endpoint, NVS_ENZ_hCDK6, was analyzed in the positive analysis fitting direction relative to DMSO as the negative control and baseline of activity. Using a type of enzyme reporter, loss-of-signal activity can be used to understand changes in the enzymatic activity as they relate to the gene CDK6. Furthermore, this assay endpoint can be referred to as a primary readout, because this assay has produced multiple assay endpoints where this one serves a enzymatic activity function. To generalize the intended target to other relatable targets, this assay endpoint is annotated to the kinase intended target family, where the subfamily is serine/threonine kinase.
# Binding assays used specific radioligands (tritiated, iodinated) with non-radioactive competitive displacement ligands in agonist or antagonist protocols (as indicated) and various reference compounds and inhibitors to titrate specific binding to receptors and transporters. Most enzyme assays (CYPs, kinases, phosphatases, proteases, HDACs) used recombinant protein and specific substrates (fluorescence mostly, some colorimetric and radioactive) and inhibitors, followed by a biochemical separation of substrate and product. All assays for the biochemical HTS were initially run in duplicate at a single concentration (10 uM for CYP450 assays and 25 uM for all others). […] Each assay was run with positive and negative controls, and concurrent controls on every plate. The follow-up (secondary) screen tested active chemical-pairs in concentration series, as well as a few additional assays not tested in the primary screen, some selected negative inactives, and several cases re-run in the concentration series for confirmatory purposes.
# human Cyclin-Dependent Kinase 6 (CDK6), CDK6 (gene 1021), sequence (Q00534 whole entry, looked up): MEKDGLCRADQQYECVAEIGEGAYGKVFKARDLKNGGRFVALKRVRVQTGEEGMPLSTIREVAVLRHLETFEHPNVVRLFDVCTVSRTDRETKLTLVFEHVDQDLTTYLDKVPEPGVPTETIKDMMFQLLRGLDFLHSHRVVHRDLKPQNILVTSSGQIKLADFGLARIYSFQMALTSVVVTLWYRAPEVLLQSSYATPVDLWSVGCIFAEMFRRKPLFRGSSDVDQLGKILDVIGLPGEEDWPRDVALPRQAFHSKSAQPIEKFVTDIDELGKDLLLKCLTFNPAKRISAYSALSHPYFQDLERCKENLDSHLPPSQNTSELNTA
SMILES,AC50,outcome
CN(C)[C@@H]1C(=O)C(C(N)=O)=C(O)[C@@]2(O)C(=O)C3=C(O)c4c(O)cccc4[C@@](C)(O)[C@H]3[C@H](O)[C@@H]12,23.1 µM (active),
S=C([S-])NCCNC(=S)[S-].[Mn+2],10.5 µM (active),
S=C(S)NCCNC(=S)S.[Mn+2].[S-]C([S-])=NCCN=C([S-])[S-].[Zn+2],9.65 µM (active),
Nc1c(Cl)c(Cl)nc(C(=O)O)c1Cl,,inactive
